About 13,000 (27%) of roughly 48,000 compounds showed an effect of 50% or more. The list shows a part of the results.
Test system: Wolbachia pipientis
Experiment: Anti-Wolbachia Cell-Based Screen
Assay type: functional
Design: scale not given: in the data most compounds retested in dose-response had high values
Settings: 5 µM

SMILES	Percent Effect [%]
O=C(C1CC1)N1CCC[C@]2(C[C@@H](OCc3ccncc3)CO2)C1.O=C(O)C(F)(F)F	6.09
CC(C(=O)NC1CC1)S(=O)(=O)Cc1csc(-c2cccs2)n1 (configuration not stated)	-10.04
Cc1ccccc1C(=O)N1C[C@@H]2C[C@@H](C)O[C@@H]2C1	-6.005
CN(C)CCNCC1COCc2c(-c3ccnn3C)nnn2C1 (configuration not stated)	97.42
Cc1c(Cl)c(C(=O)N2CC[C@H](N3CCOCC3)[C@H](CCCO)C2)nn1C	-7.195
NS(=O)(=O)c1ccc(NCc2ccccc2)cc1C(F)(F)F	11.93
O=C(C1CCCC1)N1CC2(CCCN(C3COC3)C2)Cc2ccccc21 (configuration not stated)	99.05
CCNC(=O)[C@@H]1C[C@H](N)CN1Cc1ccc(-c2cc[nH]n2)o1	2.507
Cc1ccc(C(C(=O)N2CCN(C(=O)c3ccc[nH]3)CC2)N(C)C)cc1 (configuration not stated)	1.987
N[C@H]1CN(C(=O)c2ccccc2OCc2ccccc2)C[C@@H]1C1CC1	10.21
Cn1nccc1CNC(=O)CCn1nc(C(F)(F)F)c(Cl)c1C1CC1	93.44
Cc1ccccc1-n1cc(-c2ccnc(N[C@H](CO)C(C)C)n2)cn1	-13.53
CN(Cc1ccc(C#N)cc1)C(=O)c1ccnc(OC2CCC2)c1	-4.84
O=C(Cc1cccs1)N1CCOCC1c1ccccc1 (configuration not stated)	-1.023
Cc1cc(NC(=O)NCC(C)N2CCOCC2)n(C)n1 (configuration not stated)	113
CN(C)Cc1cnc(C2CCN(C(=O)c3ccc(F)cc3)C2)[nH]1 (configuration not stated)	127.5
CCCn1ccnc1CN1C[C@@H](NC(C)=O)[C@H](c2ccc(OC)cc2)C1	-11.71
CC(C)S(=O)(=O)C(C)C(=O)NCc1cccc(N2CCCCC2=O)c1 (configuration not stated)	12.9
CC(C)CN(Cc1nnc(-c2ccco2)o1)CC(C)C	-6.92
CCSCCC(=O)N1CCc2[nH]nc(COc3ccccc3)c2C1	89.78
CS(=O)(=O)N1C[C@H]2CNC[C@@]2(C(=O)NCCCc2ccccc2)C1	15.21
Cc1ccc(C(=O)Nc2nnc(C(C)C)s2)c(-n2cnnn2)c1C	110.4
CC(=O)N1C[C@@H](c2ccsc2)[C@@H]2CN(Cc3ccccc3Cl)CC[C@@H]21	132.7
NC(=O)c1ccc(N2CCCCC2)c(NC(=O)c2ccc(F)cc2Cl)c1	-3.289
CC(=O)N1CCN(C(=O)c2cnn(-c3ccccc3Cl)c2)CC1	-0.729
O=C(N[C@@H]1CN(CC2CC2)[C@@H]2CCCO[C@@H]21)c1cscn1.O=C(O)C(F)(F)F	102.8

SMILES	Percent Effect [%]
Cc1cccc(OCC(O)CN2CCC(Cn3cccn3)CC2)c1 (configuration not stated)	104.3
Cc1ccc(-n2ccnc2)c(C(=O)NCCOCC2CCCO2)c1 (configuration not stated)	2.009
CN(CC(=O)N1CCCC1Cn1cccn1)c1cnccn1 (configuration not stated)	-3.712
Cn1cnnc1-c1cncc(NCc2ccccc2Br)c1	9.077
CSCC(=O)N1CCCC1c1noc(C2CC2)n1 (configuration not stated)	7.079
O=C(NCc1cnc2n1CCN(Cc1nccs1)C2)c1ccno1.O=C(O)C(F)(F)F	-12.49
Fc1cccnc1N1CCC(NCc2cccc3cn[nH]c23)C1 (configuration not stated)	4.996
CC1CN(C)CCN1C(=O)c1ccn(-c2cccc(F)c2)n1 (configuration not stated)	102.3
CN(Cc1cc2n(n1)CCNC2)Cc1cc(-c2ccccn2)no1	-13.42
CN(c1ncc(S(N)(=O)=O)s1)C1CCc2ccccc21 (configuration not stated)	0.8223
CC(=O)N1CCOC(CCc2cc(-c3c(C)noc3C)ncn2)C1 (configuration not stated)	154
Cc1cccc(-n2nc(CC(C)C)nc2[C@H](C)O)c1	-4.735
O=C(CCNS(=O)(=O)c1ccccc1)NCc1ccoc1	-4.508
Cn1cc(C(=O)N2CC[C@@H]3[C@@H]2CCN3Cc2cccc(C#N)c2)cn1.O=C(O)C(F)(F)F	-1.669
COCCCC(=O)Nc1cc(Cl)c(Cl)cn1	-20.73
CO[C@@H]1CCN(C(=O)c2cnoc2C)[C@H]1Cc1ccccc1	-17.67
Cc1cccc(NC(=O)[C@@H]2CCCN2CC(=O)N2CCCCCC2)n1	2.208
Cc1nccc(-c2ccccc2)c1C(=O)N1CC[C@](C)(O)[C@H](C)C1	-6.254
COCC(=O)N[C@H](C)c1onc(-c2ccc(OC)cc2)c1C(=O)O	9.623
O=C(Cc1ccc(CO)cc1)N1CCN(c2ccccc2Cl)C(=O)C1	-19.49
CCN(CC)S(=O)(=O)N(C)Cc1ccncc1	-6.423
Cc1cc(CC(=O)N2CCCC2c2nc(C(C)C)no2)on1 (configuration not stated)	-3.815
O=C(NC1CCCN(CCCc2ccccc2)C1)C1=CCCCC1 (configuration not stated)	81.9
Cc1nc(CNCC2COCc3c(-c4ccoc4)nnn3C2)cs1 (configuration not stated)	-8.682
Cc1ccc(Nc2ncnc3c2CCN(CC2CCOC2)CC3)cc1.O=C(O)C(F)(F)F (configuration not stated)	-7.327
COCC(O)CN(C)c1ccnc2cc(F)ccc12 (configuration not stated)	83.56
